Results as given in publication PMC8384837, “Expanding the binding specificity for RNA recognition by a PUF domain”.

How the values were obtained:
Experiment in all cases: yeast three-hybrid, YBZ-1, SC-Leu-His + 0.5 mM 3-AT, 4 days
Details in all cases: tags: N-Gal4 AD-HA kept; label: inside an RPR1-promoter hybrid RNA with tandem MS2 sites; ssRNA
[1] = biological target: PUM1 PUF domain R8-RFS (Homo sapiens, UniProt Q14671 828-1176, N1122R;Y1123F;Q1126S)
Procedure, shortened: (§1)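 Repeat regions from input (SC-Leu) and selection (SC-Leu-His + 0.5 mM 3-AT) plates were PCR-amplified and Illumina-sequenced after four days of growth. The cells were strain YBZ-1 with a LexA–MS2 coat fusion and a HIS3 reporter, co-expressing Pumilio-1 PUF domain libraries and matching RNA elements from a centromeric plasmid. The interaction score is the log change in variant frequency from input to selection, taken in log2 with a pseudocount of 1 for absent variants.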

[2] = biological target: T1, PUM1 PUF domain R6-QYG (Homo sapiens, UniProt Q14671 828-1176, N1043Q;Q1047G)
T1 sequence: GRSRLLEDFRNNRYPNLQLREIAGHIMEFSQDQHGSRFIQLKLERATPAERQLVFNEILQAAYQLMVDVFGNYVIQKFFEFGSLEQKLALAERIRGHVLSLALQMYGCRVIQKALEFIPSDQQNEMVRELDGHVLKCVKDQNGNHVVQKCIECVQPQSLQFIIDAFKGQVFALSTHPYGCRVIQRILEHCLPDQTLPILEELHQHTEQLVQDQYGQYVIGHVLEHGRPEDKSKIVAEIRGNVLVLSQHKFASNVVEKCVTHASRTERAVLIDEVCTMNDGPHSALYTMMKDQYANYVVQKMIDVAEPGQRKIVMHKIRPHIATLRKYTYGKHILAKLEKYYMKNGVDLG
Procedure, shortened: as §1

[3] = biological target: PUM1 PUF domain R4-ACS (Homo sapiens, UniProt Q14671 828-1176, N971A;H972C;Q975S)
PUM1 PUF domain R4-ACS, sequence (Q14671 828-1176 N971A/H972C/Q975S): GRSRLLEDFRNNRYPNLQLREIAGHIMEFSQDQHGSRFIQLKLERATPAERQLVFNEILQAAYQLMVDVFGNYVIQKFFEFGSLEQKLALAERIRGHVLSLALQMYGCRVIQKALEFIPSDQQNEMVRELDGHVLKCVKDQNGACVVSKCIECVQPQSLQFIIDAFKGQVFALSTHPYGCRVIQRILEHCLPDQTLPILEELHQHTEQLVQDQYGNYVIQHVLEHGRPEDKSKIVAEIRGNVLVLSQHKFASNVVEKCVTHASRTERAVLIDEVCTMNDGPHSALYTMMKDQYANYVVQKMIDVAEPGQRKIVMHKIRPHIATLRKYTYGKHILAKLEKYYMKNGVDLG
Procedure, shortened: as §1

[4] = biological target: PUM1 PUF domain R4-GFP (Homo sapiens, UniProt Q14671 828-1176, N971G;H972F;Q975P)
PUM1 PUF domain R4-GFP, sequence (Q14671 828-1176 N971G/H972F/Q975P): as the sequence (Q14671 828-1176 N971A/H972C/Q975S) above, with A144G, C145F, S148P counted along it
Procedure, shortened: as §1

[5] = biological target: PUM1 PUF domain R3-TRS (Homo sapiens, UniProt Q14671 828-1176, C935T;Q939S)
PUM1 PUF domain R3-TRS, sequence (Q14671 828-1176 C935T/Q939S): as the sequence (Q14671 828-1176 N971A/H972C/Q975S) above, with C108T, Q112S, A144N, C145H, S148Q counted along it
Procedure, shortened: as §1

[6] = biological target: PUM1 PUF domain R3-PHQ (Homo sapiens, UniProt Q14671 828-1176, C935P;R936H)
PUM1 PUF domain R3-PHQ, sequence (Q14671 828-1176 C935P/R936H): as the sequence (Q14671 828-1176 N971A/H972C/Q975S) above, with C108P, R109H, A144N, C145H, S148Q counted along it
Procedure, shortened: as §1

[7] = biological target: PUM1 PUF domain R8-PWW (Homo sapiens, UniProt Q14671 828-1176, N1122P;Y1123W;Q1126W)
PUM1 PUF domain R8-PWW, sequence (Q14671 828-1176 N1122P/Y1123W/Q1126W): as the sequence (Q14671 828-1176 N971A/H972C/Q975S) above, with A144N, C145H, S148Q, N295P, Y296W, Q299W counted along it
Procedure, shortened: as §1

[8] = biological target: PUM1 PUF domain R3-LYL (Homo sapiens, UniProt Q14671 828-1176, C935L;R936Y;Q939L)
PUM1 PUF domain R3-LYL, sequence (Q14671 828-1176 C935L/R936Y/Q939L): as the sequence (Q14671 828-1176 N971A/H972C/Q975S) above, with C108L, R109Y, Q112L, A144N, C145H, S148Q counted along it
Procedure, shortened: as §1

[9] = biological target: PUM1 PUF domain R7-RRT (Homo sapiens, UniProt Q14671 828-1176, S1079R;N1080R;E1083T)
Procedure, shortened: as §1

[10] = biological target: PUM1 PUF domain R7-RPV (Homo sapiens, UniProt Q14671 828-1176, S1079R;N1080P;E1083V)
PUM1 PUF domain R7-RPV, sequence (Q14671 828-1176 S1079R/N1080P/E1083V): as the sequence (Q14671 828-1176 N971A/H972C/Q975S) above, with A144N, C145H, S148Q, S252R, N253P, E256V counted along it
Procedure, shortened: as §1

[11] = biological target: PUM1 PUF domain R3-MWP (Homo sapiens, UniProt Q14671 828-1176, C935M;R936W;Q939P)
PUM1 PUF domain R3-MWP, sequence (Q14671 828-1176 C935M/R936W/Q939P): as the sequence (Q14671 828-1176 N971A/H972C/Q975S) above, with C108M, R109W, Q112P, A144N, C145H, S148Q counted along it
Procedure, shortened: as §1

[12] = biological target: PUM1 PUF domain R3-IFL (Homo sapiens, UniProt Q14671 828-1176, C935I;R936F;Q939L)
Procedure, shortened: as §1

[13] = biological target: PUM1 PUF domain R3-KSD (Homo sapiens, UniProt Q14671 828-1176, C935K;R936S;Q939D)
Procedure, shortened: as §1

[14] = biological target: PUM1 PUF domain R3-RSQ (Homo sapiens, UniProt Q14671 828-1176, C935R;R936S)
PUM1 PUF domain R3-RSQ, sequence (Q14671 828-1176 C935R/R936S): as the sequence (Q14671 828-1176 N971A/H972C/Q975S) above, with C108R, R109S, A144N, C145H, S148Q counted along it
Procedure, shortened: as §1

[15] = biological target: PUM1 PUF domain R5-RSG (Homo sapiens, UniProt Q14671 828-1176, C1007R;R1008S;Q1011G)
Procedure, shortened: as §1

[16] = biological target: PUM1 PUF domain R4-ERQ (Homo sapiens, UniProt Q14671 828-1176, N971E;H972R)
PUM1 PUF domain R4-ERQ, sequence (Q14671 828-1176 N971E/H972R): as the sequence (Q14671 828-1176 N971A/H972C/Q975S) above, with A144E, C145R, S148Q counted along it
Procedure, shortened: as §1

GGCUAGAACUAGUGGAUCCCCCGGCGCCCGGCGGCUCGAGCCCGGGUAAGUGUAAAUAGUCUGCAUGCCGCCGGGCGCCAUGCCUGCAGGUCGACUCUAGAAAACAUG
binding signal [1]: 6.27 log2 enrichment (interaction score) | binding signal [2]: 3.17 log2 enrichment (interaction score) | binding signal [3]: 2.98 log2 enrichment (interaction score) | binding signal [4]: 4.75 log2 enrichment (interaction score) | binding signal [5]: 4.62 log2 enrichment (interaction score) | binding signal [6]: 4.19 log2 enrichment (interaction score) | binding signal [7]: 3.57 log2 enrichment (interaction score) | binding signal [8]: 4.43 log2 enrichment (interaction score)

GGCUAGAACUAGUGGAUCCCCCGGCGCCCGGCGGCUCGAGCCCGGGUAAGUUUAAAUAGUCUGCAUGCCGCCGGGCGCCAUGCCUGCAGGUCGACUCUAGAAAACAUG
binding signal [9]: 4.83 log2 enrichment (interaction score) | binding signal [10]: 3.09 log2 enrichment (interaction score)

GGCUAGAACUAGUGGAUCCCCCGGCGCCCGGCGGCUCGAGCCCGGGUAAGUGUAAGUAGUCUGCAUGCCGCCGGGCGCCAUGCCUGCAGGUCGACUCUAGAAAACAUG
binding signal [5]: 1.93 log2 enrichment (interaction score) | binding signal [11]: 5.07 log2 enrichment (interaction score) | binding signal [8]: 4.81 log2 enrichment (interaction score)

GGCUAGAACUAGUGGAUCCCCCGGCGCCCGGCGGCUCGAGCCCGGGUAAGUGUAAUUAGUCUGCAUGCCGCCGGGCGCCAUGCCUGCAGGUCGACUCUAGAAAACAUG
binding signal [12]: 3.79 log2 enrichment (interaction score) | binding signal [13]: 2.88 log2 enrichment (interaction score) | binding signal [14]: 4.22 log2 enrichment (interaction score) | binding signal [5]: 1.31 log2 enrichment (interaction score) | binding signal [11]: 3.31 log2 enrichment (interaction score) | binding signal [8]: 3.45 log2 enrichment (interaction score)

GGCUAGAACUAGUGGAUCCCCCGGCGCCCGGCGGCUCGAGCCCGGGUAAGUGUUAAUAGUCUGCAUGCCGCCGGGCGCCAUGCCUGCAGGUCGACUCUAGAAAACAUG
binding signal [15]: 2.84 log2 enrichment (interaction score)

GGCUAGAACUAGUGGAUCCCCCGGCGCCCGGCGGCUCGAGCCCGGGUAAGUGUACAUAGUCUGCAUGCCGCCGGGCGCCAUGCCUGCAGGUCGACUCUAGAAAACAUG
binding signal [3]: 1.22 log2 enrichment (interaction score) | binding signal [16]: 2.62 log2 enrichment (interaction score) | binding signal [4]: 5.41 log2 enrichment (interaction score)

GGCUAGAACUAGUGGAUCCCCCGGCGCCCGGCGGCUCGAGCCCGGGUAAGUGUCAAUAGUCUGCAUGCCGCCGGGCGCCAUGCCUGCAGGUCGACUCUAGAAAACAUG
binding signal [15]: 3.08 log2 enrichment (interaction score)
